Experimental findings from the supplement of paper PMC9262897, “Low-cost anti-mycobacterial drug discovery using engineered E. coli” (Nature Communications, 2022) are described below.

Each structure is given as a SMILES string. Where a name gives a salt, the structure may show the parent alone. ± gives the standard deviation of the averaged measurements.

The test relates to E. coli TESEC Mtb Alr. Nature of the test: growth (OD600 after 10 h); higher = more growth (less inhibition). The following applies: compound 0.1 mM. On the procedure:
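TESEC Mtb Alr E. coli, or the Alr+ wild-type control, in 384-well plates with Prestwick library compounds at 0.1 mM and 1% DMSO, across arabinose induction levels of 1E3 to 1E7 nM. Growth is read as OD600 after 10 h at 37 °C in triplicate biological replicates.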

Where [1] appears, read: arabinose 1000 nM, raw OD600 reference: median of DMSO wells 0.294, cell-free background 0.041.
The mark [2] stands for this setting: arabinose 10000 nM, raw OD600 reference: median of DMSO wells 0.264, cell-free background 0.041.
Where [3] appears, read: arabinose 100000 nM, raw OD600 reference: median of DMSO wells 0.201, cell-free background 0.041.
The mark [4] stands for this setting: arabinose 1000000 nM, raw OD600 reference: median of DMSO wells 0.193, cell-free background 0.041.
The mark [5] stands for this setting: arabinose 10000000 nM, raw OD600 reference: median of DMSO wells 0.146, cell-free background 0.041.

Take `C=C1C[C@@H]2[C@H](CC[C@]3(C)C(=O)CC[C@@H]23)[C@@]2(C)C=CC(=O)C=C12` [Exemestane]: the growth was found to be 0.1298 ± 0.0011 under setting [1]; 0.165 ± 0.0017 under setting [2]; 0.108 ± 0.0018 under setting [3]; 0.0722 ± 0.0026 under setting [4]; 0.0997 ± 0.0036 under setting [5].
The matching figures for `CC(=O)OCC(=O)[C@H]1CC[C@H]2[C@@H]3CC[C@H]4C[C@H](O)CC[C@]4(C)[C@H]3C(=O)C[C@]12C` [Alfadolone acetate]: 0.196 ± 0.003, 0.222 ± 0.0029, 0.194 ± 0.0054, 0.153 ± 0.0021 and 0.109 ± 0.0024.
The matching figures for `CN(C)C(=O)Oc1ccc[n+](C)c1` [Pyridostigmine iodide]: 0.305 ± 0.0085, 0.25 ± 0.0086, 0.253 ± 0.012, 0.181 ± 0.0086 and 0.138 ± 0.0049.
Consider `c1ccc2nc(N3CCNCC3)ccc2c1` [Quipazine dimaleate salt], for which the growth was found to be 0.298 ± 0.016 under setting [1]; 0.25 ± 0.0049 under setting [2]; 0.212 ± 0.04 under setting [3]; 0.177 ± 0.0045 under setting [4]; 0.148 ± 0.0043 under setting [5].
On the same counts, the results for `O=[N+]([O-])O[C@@H]1CO[C@H]2[C@@H]1OC[C@@H]2O` [Isosorbide mononitrate] are 0.292 ± 0.0083, 0.261 ± 0.018, 0.198 ± 0.035, 0.209 ± 0.018 and 0.136 ± 0.0044.
The matching figures for `C[N+]12CCC(CC1)C(OC(=O)C(O)(c1ccccc1)c1ccccc1)C2` (stereo not given) [Clidinium bromide]: 0.326 ± 0.011, 0.273 ± 0.0033, 0.175 ± 0.03, 0.187 ± 0.01 and 0.132 ± 0.0086.
The matching figures for `CC(C)(C)NCC(O)c1cc(Cl)c(N)c(Cl)c1` (stereo not given) [Clenbuterol hydrochloride]: 0.292 ± 0.0084, 0.246 ± 0.005, 0.252 ± 0.011, 0.215 ± 0.005 and 0.157 ± 0.0026.
As to `CCC1(c2cccc(O)c2)CCCCN(C)C1` (stereo not given) [Meptazinol hydrochloride], the growth reads like this: under setting [1], 0.3214 ± 0.0014; under setting [2], 0.3 ± 0.0084; under setting [3], 0.192 ± 0.015; under setting [4], 0.203 ± 0.018; under setting [5], 0.139 ± 0.0077.
